PubChem BioAssay (NCATS)
Records with an inconclusive call do not appear. Where a call stands in place of a potency, no number is given. Active and inactive are the calls of the source. Unless noted, calls follow the shape of the dose curve; as a rule, active = well fitted curve in the direction sought with a large enough effect; inconclusive = small, poorly fitted or top-dose-only effect, or another doubt; inactive = no such curve, though single readings can be large; an effect the other way counts as inactive or inconclusive.

What was measured:
[1] = P-glycoprotein substrates identified in KB-8-5-11 adenocarcinoma cell line, qHTS therapeutic library screen (AID 1346987); also: nearly all actives have a fitted effect of over 65% in size; also: potency is read from the fitted curve at half-maximal effect
Method in brief: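 Luminescence from CellTiter-Glo, read 5 min after addition, quantified survival of KB-8-5-11 (P-gp-overexpressing) cells exposed to compounds for 72 h. AC50 was derived from concentration-response curves.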

[2] = biological target: Calcium and integrin-binding protein 1 (Homo sapiens) (UniProt Q99828); assay: Primary qHTS for Identification of Calcium Integrin Binding Protein 1 (CIB1) Competitor (AID 1508620);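 also: GST tagged CIB1 binding a fluorescein labelled alphaIIb integrin peptide tracer; top concentration of the series differs between compounds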
Method in brief: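 Fluorescence polarization competition: CIB1-GST (1 uM final) preincubated with compound 15 min at room temperature, then FITC-labeled alphaIIb peptide (100 nM final) added for another 15 min. Polarization read at Ex 480/Em 540.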

[3] = Primary qHTS for inhibitors of nuclear receptor binding SET domain protein 2 (NSD2) in an isogenic RCH-ACV NSD2 p.E1099K mutant (9B) (AID 1645876); also: nearly all actives have a fitted effect of over 70% in size; also: potency is read from the fitted curve at half-maximal effect
[4] = Primary qHTS for inhibitors of nuclear receptor binding SET domain protein 2 (NSD2) in an RCH-ACV wild type WT cells (2C) (AID 1645877); also: nearly all actives have a fitted effect of over 70% in size; also: potency is read from the fitted curve at half-maximal effect
[5] = biological target: Glutathione peroxidase 1 (Homo sapiens) (UniProt P07203); assay: Primary qHTS Assay for Inhibitors of Recombinant Selenoprotein Glutathione Peroxidase 1 (GPX1) (AID 1845191); also: nearly all actives have a fitted effect of over 65% in size
Method in brief: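 GPX1 10 nM, GR 100 nM, GSH 1 mM, NADPH 0.5 mM, CHP 0.5 mM (final). 30-min cpd preincubation, RT. Ex340/Em450 read t=0, t=15 min.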

[6] = qHTS to identify inhibitors of the type 1 interferon - major histocompatibility complex class I in skeletal muscle: primary screen against the NCATS Mechanism Interrogation Plate v5.0 (MIPE) Libary (AID 1347411); also: nearly all actives have a fitted effect of over 65% in size
Method in brief: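 Seed engineered human myoblasts (HLA-B HiBit) in medium without dexamethasone containing 4 ng/ml IFN-beta; after 1 hr add compound titrations (top 46 uM final). Incubate 24 hrs at 37 C, lyse 10 min with HiBiT reagent, read luminescence.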

[7] = biological target: Phospholipid hydroperoxide glutathione peroxidase GPX4 (Homo sapiens) (UniProt P36969); assay: Primary qHTS Assay for Inhibitors of Recombinant Selenoprotein Glutathione Peroxidase 4 (GPX4) (AID 1845192); settings: outcome: dose series up to 50 µM unless noted; also: series mostly up to about 50 µM; nearly all actives have a fitted effect of over 65% in size
Method in brief: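 qHTS, GR-coupled: GPX4 200 nM + cpd 30 min RT → GSH 1 mM, NADPH 0.5 mM, GR 100 nM → CHP 0.5 mM start; fluor 340/450 at t0 and t15 min; no-enzyme wells as control.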

[8] = qHTS drug screen for cell cycle checkpoint inhibitors in PARPi-resistant BRCA-mutant ovarian cancer cell lines. (AID 1963452; calls by dose curve); settings: PEO1/OlaR viability, CellTiter-Glo luminescence, 96 h, stronger effect = lower value
Method in brief: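 PEO1, PEO4 and PEO1/OlaR ovarian cancer cells, 600 per well, exposed 96 h at 37C to a dilution series. Viability read by CellTiter-Glo luminescence, normalized to DMSO and empty wells; activity summarized as Z-AUC.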

Glutathione peroxidase 1 (Homo sapiens), sequence (P07203 whole entry, looked up): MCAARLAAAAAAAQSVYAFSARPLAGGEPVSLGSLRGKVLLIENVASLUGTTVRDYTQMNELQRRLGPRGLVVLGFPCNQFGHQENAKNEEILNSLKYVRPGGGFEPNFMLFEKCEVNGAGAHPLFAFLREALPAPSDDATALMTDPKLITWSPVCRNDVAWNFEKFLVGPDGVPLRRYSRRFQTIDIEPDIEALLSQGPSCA
Calcium and integrin-binding protein 1 (Homo sapiens), sequence (Q99828 whole entry, looked up): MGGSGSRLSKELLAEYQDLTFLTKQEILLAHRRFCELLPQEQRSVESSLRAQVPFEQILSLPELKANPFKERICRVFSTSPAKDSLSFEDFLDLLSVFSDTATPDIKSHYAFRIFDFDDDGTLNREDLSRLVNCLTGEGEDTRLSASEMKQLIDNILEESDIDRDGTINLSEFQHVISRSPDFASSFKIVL
Phospholipid hydroperoxide glutathione peroxidase GPX4 (Homo sapiens), sequence (P36969 whole entry, looked up): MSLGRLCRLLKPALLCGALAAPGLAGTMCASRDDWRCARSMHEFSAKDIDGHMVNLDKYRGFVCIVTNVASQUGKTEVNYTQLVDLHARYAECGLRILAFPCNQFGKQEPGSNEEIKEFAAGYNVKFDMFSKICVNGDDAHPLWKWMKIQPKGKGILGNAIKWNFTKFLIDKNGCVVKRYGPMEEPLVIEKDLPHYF

| SMILES | Potency [1] | outcome [2] | Potency [3] | Potency [4] | Potency [5] | Potency [6] | Potency [7] | Z-AUC [8] | Z-AUC ([8]; measured here: PEO1 parental Z-AUC) | Z-AUC ([8]; measured here: PEO4 Z-AUC) |
| --- | --- | --- | --- | --- | --- | --- | --- | --- | --- | --- |
| O=C1CCCC2=C1C1(CCSCC1)N=C(Nc1nc3ccccc3o1)N2 | inactive | inactive | inactive | inactive | inactive |  |  |  |  |  |
| O=C1NCCCc2c1oc1ccc(O)cc21 | inactive |  |  |  |  |  |  |  |  |  |
| CNc1ncc2cc(-c3cc(NC(=O)NCCC(C)(C)C)c(F)cc3C)c(C)nc2n1 | 4.61 µM (active) |  | 0.417 µM (active) | 0.59 µM (active) | inactive | inactive | inactive | -1.04 (inactive) | -0.267 | -0.215 |
